Measurements published in paper PMC4336329 (PLoS ONE, 2015).
The whole screen tested about 310,000 compounds, of which about 14,000 (4.5%) showed an effect of 50% or more. The effect is printed as a negative number. What follows is part of a selection rich in strong results, with near analogues and random picks from the rest.

target: human ether-à-go-go-related gene (hERG) potassium channel (human, UniProt Q12809); assay: primary screen, population patch clamp on CHO cells stably expressing hERG; higher = less effect of the substance
Sequence (Q12809 whole entry, looked up): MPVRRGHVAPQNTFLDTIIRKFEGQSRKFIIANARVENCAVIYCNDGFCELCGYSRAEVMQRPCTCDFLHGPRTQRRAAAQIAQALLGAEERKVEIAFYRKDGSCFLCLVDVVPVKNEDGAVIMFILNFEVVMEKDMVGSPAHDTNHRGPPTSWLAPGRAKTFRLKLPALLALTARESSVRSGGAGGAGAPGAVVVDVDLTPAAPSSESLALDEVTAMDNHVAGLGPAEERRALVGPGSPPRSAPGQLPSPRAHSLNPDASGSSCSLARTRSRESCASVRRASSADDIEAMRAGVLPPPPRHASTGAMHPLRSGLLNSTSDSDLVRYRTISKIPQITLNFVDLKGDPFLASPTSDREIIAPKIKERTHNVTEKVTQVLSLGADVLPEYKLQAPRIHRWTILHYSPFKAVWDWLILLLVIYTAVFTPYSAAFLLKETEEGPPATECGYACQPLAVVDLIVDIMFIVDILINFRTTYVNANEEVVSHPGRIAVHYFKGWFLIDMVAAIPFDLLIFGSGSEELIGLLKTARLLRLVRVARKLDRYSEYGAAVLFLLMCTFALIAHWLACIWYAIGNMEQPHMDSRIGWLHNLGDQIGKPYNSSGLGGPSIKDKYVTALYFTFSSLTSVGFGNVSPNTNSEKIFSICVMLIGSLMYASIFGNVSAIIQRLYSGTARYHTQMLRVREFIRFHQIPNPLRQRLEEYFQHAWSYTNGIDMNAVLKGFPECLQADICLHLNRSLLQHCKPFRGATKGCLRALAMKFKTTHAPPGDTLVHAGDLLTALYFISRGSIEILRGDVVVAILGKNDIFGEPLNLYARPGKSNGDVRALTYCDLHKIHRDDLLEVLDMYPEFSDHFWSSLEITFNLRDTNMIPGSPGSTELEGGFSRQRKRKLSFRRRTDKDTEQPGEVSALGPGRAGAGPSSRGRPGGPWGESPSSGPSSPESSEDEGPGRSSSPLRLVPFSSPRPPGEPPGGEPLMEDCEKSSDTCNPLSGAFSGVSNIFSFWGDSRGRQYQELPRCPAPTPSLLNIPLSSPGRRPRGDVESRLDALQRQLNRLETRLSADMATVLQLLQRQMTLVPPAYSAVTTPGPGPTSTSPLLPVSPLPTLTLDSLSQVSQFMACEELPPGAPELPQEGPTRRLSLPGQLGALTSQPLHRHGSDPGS
Description: Briefly, Chinese hamster ovary (CHO) cells stably expressing the hERG channel were dislodged from tissue culture flasks and dispensed into PPC plates. […] During the recording, background leak currents were estimated by a 100 ms step to -80 mV from an initial holding potential of -70 mV and subtracted from the subsequent current measurement. The campaign was conducted in two phases using slight differences in recording protocol. In the first phase, the initial voltage pulse used a 100 ms step to -30 mV from a holding potential of -70 mV, a 2 s conditioning step to +25 mV, and a 2 s test step to -30 mV. During the second phase of the screen, the potential during the conditioning step was raised to +45 mV. In both phases of the campaign, a secondary voltage pulse was applied using the same parameters as the second phase initial pulse. The initial and secondary pulses were applied in the absence of compound, and upon application of 1 μM and 10 μM test concentrations. […]
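Further: peak tail current of the secondary pulse compared with the same well before compound.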

SMILES	hERG current change (%, negative = inhibition) at 10uM [%]
Cl.Clc1ccc(-c2ccc(CNCC3CCCO3)o2)cc1 (centres unmarked)	-62.4
CN1CCN(C(=O)c2ccc3c(c2)N(Cc2cccc(Cl)c2)C(=O)c2ccccc2S3(=O)=O)CC1	10.8
CC1CN(c2nc(Nc3ccccc3)nc(N)c2[N+](=O)[O-])CC(C)O1 (centres unmarked)	-22.2
Cc1c(O)ccc2c(=O)c(-c3nncn3-c3ccccc3)coc12	21.2
CCOc1cc(-c2noc(CCC(=O)Nc3cccnc3)n2)ccc1OC	10.4
Cc1ccc(S(=O)(=O)N2CCC(C(=O)NCc3ccccc3CN3CCCC3)CC2)cc1C	-68.7
NS(=O)(=O)c1ccc(NC(=O)CSc2nnc(-c3ccc(O)cc3)o2)cc1	25.1
COC(=O)C1Cc2ccccc2CN1S(=O)(=O)c1ccc(C)cc1 (centres unmarked)	1.57
OCCN(CCO)c1ncnc2c1sc1nc(N3CCOCC3)c3c(c12)CCCC3	-13.3
CCN1CCN(c2c(Cl)cccc2NC(=O)c2ccc3c(c2)OCCO3)CC1	-38.4
O=C(Nc1ccc2c(c1)CCC2)c1cnc(Cl)c(Cl)c1	0.674
CC1=C(c2ccccc2)[N+](=O)C2(CCCC2)N1[O-]	10.3
CC(=O)c1ccc(N2Cc3ccccc3C2=NC(=O)c2cccs2)cc1	-20.6
COc1ccc(OC)c(C2C3CN(C(C)C)CC=C3C(C#N)=C(N)C2(C#N)C#N)c1 (centres unmarked)	-16.2
Cc1csc(NC(=O)c2ccc(COc3ccccc3)o2)n1	-17.7
COC(=O)C1=C(C)N(Cc2cccnc2)C(=O)/C1=C\c1sccc1C	-79.2
COc1ccccc1-c1nnc(SCC(=O)NC2CCS(=O)(=O)C2)n1CCc1ccccc1 (centres unmarked)	8.05
Cc1ccc2c(c1)C1CN(C)CCC1N2C(=O)c1cccc(S(=O)(=O)N2CC(C)CC(C)C2)c1.Cl (centres unmarked)	-44.8
Cc1ccc(C(=O)Nc2cccc(C(F)(F)F)c2)cc1Nc1ccccn1	-67.4
CCOc1cccc(CN2CCC(Oc3ccc(C(=O)N4CCCC4)cc3)CC2)c1	-27.4
CC(Sc1ccccc1)C(=O)Nc1ccc(N2CCOCC2)cc1 (centres unmarked)	-7.09
CN(CC(O)COCc1ccccc1F)C1CCCCC1 (centres unmarked)	-14.6
O=C(CNC(=O)c1ccccc1)OCC(=O)c1ccc(Cl)s1	0.566
CN(C)CCN(C(=O)c1ccc2ccccc2c1)c1nc2ccc(F)cc2s1.Cl	11.1
CCOc1ccc(NC(=O)CSc2ccc3nnc(-c4cccnc4)n3n2)cc1	-54.7

SMILES	hERG current change (%, negative = inhibition) at 10uM [%]
Cc1[nH][nH]c(=O)c1C(c1cc(Br)ccc1O)c1c(C)[nH][nH]c1=O	12
O=C(N/C(=C\c1ccc(Br)cc1)C(=O)N1CCOCC1)c1ccc([N+](=O)[O-])cc1	-75.5
CC(C)NC1=C(Cl)C(=O)c2ccccc2C1=O	4.34
COCCCN(C(=O)c1cc(C)oc1C)c1c(N)n(CC(C)C)c(=O)[nH]c1=O	7.78
COc1ccc(/C=C/c2cc(C(F)(F)F)on2)cc1	16.4
CCOC(=O)[C@@H]1[C@H]2COc3ccc(Br)cc3[C@H]2N2C(=O)N(c3ccc(C)cc3)C(=O)[C@]12C	-4.14
O=C1CNC(=S)N1C(CO)c1ccccc1 (centres unmarked)	22.2
CC1CCC(C(C)C)C(OCC(O)CN2CCOCC2)C1.Cl (centres unmarked)	-0.613
CN(CCOc1ccccc1)C(=O)c1ccc(OC2CCN(C(=O)C3CC3)CC2)cc1	-25.7
CC1=NS(=O)(=O)c2cc(Cl)ccc2N1	-2.63
O=C(COC(=O)C1CC1)Nc1ncc(Cl)cc1Cl	8.23
COc1cnn(-c2ccc(C)cc2)c(=O)c1SCc1ccccc1	-20.9
CC(C)CC12CN3CCN(CC(C3)C1O)C2 (centres unmarked)	-1.15
CCOc1ccc(OCCC(=O)N(CC)CC(=O)NCc2ccc(Cl)cc2)cc1	-60.5
O=C(NCCCn1ccnc1)c1noc2c1CCCC2	-41.8
COc1cc(N)c(Cl)cc1C(=O)NC1CN2CCC1CC2.Cl.O (centres unmarked)	-11.1
COc1cccc(CN2CCN(Cc3ccc4cccc(F)c4n3)CC2CCO)c1 (centres unmarked)	-39.9
CCCn1c(O)c(N=NC(=O)c2cccnc2)c2cc(Br)ccc21	-3.7
CCCCn1nnc(NC(=O)c2ccc([N+](=O)[O-])cc2Cl)n1	-31.1
C/C(CCc1ccco1)=N/NC(=O)CCC(=O)Nc1ccc(Br)cc1	10.2
CCN(CC)C(=O)COc1cc(C)c(Cl)c(C)c1	-5.91
O=C(c1oc2ccccc2c1CSCc1ccccc1)N1CCN(c2ncccn2)CC1	1.59
COc1ccc(C(=O)c2coc3ccc(O)c(CN4CCOCC4)c23)cc1	-51.2
COC(=O)c1[nH]c2ccc(Br)cc2c1NC(=O)C(C)N1CCN(C2CCCCC2)CC1 (centres unmarked)	-78.2
CCOc1cc(/C=N/NS(=O)(=O)c2ccc(OC)cc2)ccc1OCCN1CCOCC1	-53.8
